Assay results: PMC7819943, “Rice protein-binding microarrays: a tool to detect cis-acting elements near promoter regions in rice”
Over roughly 68,000 sequences, “fluorescence intensity (a.u.)” has its median near 9,100; the highest 2% begin near 16,000. The sample holds the highest values, similar sequences and a random draw of the others, so the mix is not that of the screen.

molecular target: OsWRKY34 (Oryza sativa, UniProt Q0JBA9 1-250); assay: protein-binding microarray (RPBM); PBS, 2% BSA, 51.3 ng/ul salmon testes DNA, 50 uM zinc acetate, 200 nM TF, 25 C, 1 h; high values mean tight binding; settings: protein: recombinant; tags: N-terminal polyhistidine and DsRed monomer fusion (pET32a); label: CyDye5-dUTP incorporated in the synthesized complementary strand; 3' TTTTT single-stranded linker to array surface; dsDNA, one strand shown
Sequence (Q0JBA9 entry or part of it): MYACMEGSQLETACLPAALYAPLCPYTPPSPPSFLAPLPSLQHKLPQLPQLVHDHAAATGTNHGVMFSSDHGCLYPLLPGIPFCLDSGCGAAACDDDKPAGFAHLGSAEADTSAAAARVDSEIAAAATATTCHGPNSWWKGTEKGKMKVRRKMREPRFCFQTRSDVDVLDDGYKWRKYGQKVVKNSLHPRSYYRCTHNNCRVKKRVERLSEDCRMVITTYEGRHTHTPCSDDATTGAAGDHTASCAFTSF
Procedure, shortened: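 Per-feature fluorescence intensity (arbitrary units), read on an Axon 4000B scanner, is the binding signal. Transcription factors carrying an N-terminal polyhistidine tag and DsRed fusion were expressed in E. coli BL21-CodonPlus and purified on Ni–NTA. A custom Agilent array, made double-stranded by primer extension with Cy5-dUTP and blocked with 2% BSA, was incubated with 200 nM protein in PBS, 2% BSA, salmon testes DNA and 50 µM zinc acetate at 25 °C for 1 h and then washed.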

| Sequence | binding signal |
| --- | --- |
| TAGTATATACATGGGTGTTTGGGAGAGAGGGGCTAAACTTCGGAGTCACCTAGTGCAG | 9540 fluorescence intensity (a.u.) |
| TTTCTAGATGTCTACGCGTTATCAGCATGTTGATGTCTACCGGAGTCACCTAGTGCAG | 8460 fluorescence intensity (a.u.) |
| ACGGCATTTTTCGCCCCTTTTGTCACTGAAACACTTCACCCGGAGTCACCTAGTGCAG | 8860 fluorescence intensity (a.u.) |
| TACATCCGTTTCCGTTTCGTTCTGTTCTGTTCTGTTGTTTCGGAGTCACCTAGTGCAG | 29200 fluorescence intensity (a.u.) |
| TGTGTTTGAGGGGTGTGTATGTGTTGTGTTGTAGGTCAACCGGAGTCACCTAGTGCAG | 9510 fluorescence intensity (a.u.) |
| GACGGCGACCGAAGGGGACAAGGAGGCGGGGCGGGGCGGCCGGAGTCACCTAGTGCAG | 14000 fluorescence intensity (a.u.) |
| ACCACCACCGTCTCAACTCTCTCTCAGACTGTCCGCCATGCGGAGTCACCTAGTGCAG | 8030 fluorescence intensity (a.u.) |
| GCTAGCTGGATTGGTGGGTGGGCGCGTCAAGAAGGGGATGCGGAGTCACCTAGTGCAG | 9830 fluorescence intensity (a.u.) |
| GATTTAGTTTTAGTTTTTGTTTTTTTCCCACTTGGTTCTTCGGAGTCACCTAGTGCAG | 9450 fluorescence intensity (a.u.) |
| GGGTTGAGATGGGAGTAGAGGGGAGTGAGGTGGAAGAAGACGGAGTCACCTAGTGCAG | 8360 fluorescence intensity (a.u.) |
| GTCTTTTGATGCGACGCGATGTGACTCGCCCGACCCAACTCGGAGTCACCTAGTGCAG | 8940 fluorescence intensity (a.u.) |
| CCCGCACCGCAACACGCACACCCACGCGCACGCACAAACCCGGAGTCACCTAGTGCAG | 8060 fluorescence intensity (a.u.) |
| CTTCCCACGCCAACGCCTCCGCTCCCGCTCGTACCACGCGCGGAGTCACCTAGTGCAG | 8090 fluorescence intensity (a.u.) |
| TTGTCATCCTCGCCACCTCATTCTTTCTTTCTTTCATCTCCGGAGTCACCTAGTGCAG | 12900 fluorescence intensity (a.u.) |
| GTGTGGTCGTCGTGTCGGCGGCGGCGGCGGCGGCGGGAGGCGGAGTCACCTAGTGCAG | 14300 fluorescence intensity (a.u.) |
| ATTCTCAAAATCGAATTTGTTTTTATATTTCCCTTACTGTCGGAGTCACCTAGTGCAG | 14700 fluorescence intensity (a.u.) |
| TTTAGGGGTGTTTGGTTGAGGGGTGAGTGGGATGGGTTGGCGGAGTCACCTAGTGCAG | 10300 fluorescence intensity (a.u.) |
| TACCTCCATATTTTAATGTATGACGCCGTTGACTTTTTATCGGAGTCACCTAGTGCAG | 28900 fluorescence intensity (a.u.) |
| TGTTAGTATTAGGGTGCTTTTGGGTTTGGGGTTTCTGCCACGGAGTCACCTAGTGCAG | 24200 fluorescence intensity (a.u.) |
| TTTCTTGGTCTTTGGGTTAAATGTGGTTATGCCTTATATTCGGAGTCACCTAGTGCAG | 8260 fluorescence intensity (a.u.) |
| TTCGGTTTTTCTCTTCATCATTTCTCTTTATTTCTTTCTCCGGAGTCACCTAGTGCAG | 9290 fluorescence intensity (a.u.) |
| CCGTGGTTGGGGTGGTGGGCCGGGGTGTTACGTTAATGGGCGGAGTCACCTAGTGCAG | 16500 fluorescence intensity (a.u.) |
| CGCTCACTCGGTTTGGTTTGGTTTGGATTGTATTGGGTTGCGGAGTCACCTAGTGCAG | 39200 fluorescence intensity (a.u.) |
